The source of these data is PubChem BioAssay AID504727 (Broad Institute, 2011).

By AC50 is commonly meant the concentration giving half of the maximal activity seen.

Unmarked numbers belong to inactive results. Active and inactive are the calls of the source.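 Rule for the calls: active = fitted half-maximal concentration AC50 at or below ten times the highest valid tested dose, with signal falling as DNA is displaced (actives reach about 34 µM in these data); inconclusive = flat fit at moderate signal loss, or poor fit quality; inactive = the rest, including signal rising instead of falling.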

This test in a line: acridine orange-DNA binding displacement – biochemical, fluorescence polarization, cherry-picked samples, set 2, artefact control for KSHV LANA DNA-binding inhibitor project, dose response (AID 504727).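 For activity change, negative = DNA displacement: 0% = median of neutral control wells and -100% = mitoxantrone positive control wells.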 The following applies: series mostly up to 35 µM; activity change, negative = DNA displacement: at the top concentration. For orientation: Polarisation of emitted light reports the rotation of a fluorescent probe.
For the molecule `Cc1ccc2cccc(OCC(=O)NCCC3=CCCCC3)c2n1`, the “activity change, negative = DNA displacement” value (“activity change” below) is 0.187%.

On to `CCOc1ccccc1N1CCN(C(=O)c2ccc3nc(N)sc3c2)CC1`, for which the “activity change” value is 5.07%.

For the molecule `CCn1c(-c2ccc([N+](=O)[O-])cc2)n[nH]c1=S`, the “activity change” value was -3.7%.

Consider `Cc1ccc(/C=C/S(=O)(=O)N2CCC(C(=O)O)CC2)cc1`, for which the “activity change” value is 2.52%.

As to `O=C(O)c1cc(N2C(=O)C=CC2=O)cc(N2C(=O)C=CC2=O)c1`, the “activity change” value was -1.71%.

With `CCN(CC)CCN1C(=O)c2cccc3cc(N)cc(c23)C1=O`, the AC50 was 17 µM (active).

Consider `Cc1cccc(N2C(=O)c3cccc4c(N)ccc(c34)C2=O)c1`, for which the AC50 is 4.82 µM (active).

With `CC(=O)OCCCn1c(C)[n+](C)c2cc(Cl)c(Cl)cc21`, the “activity change” value is 4.62%.

As for `COc1cccc(NC(=O)CN(C)CC(=O)NCc2ccco2)c1`, the “activity change” value was 4.77%.

For the molecule `CC(=O)OCCn1c2nc(=O)[nH]c(=O)c-2nc2cc(C)c(C)cc21`, the half-maximal activity concentration (AC50) is 0.342 µM (active).

Take `O=C(O)C1Nc2ccc(Br)cc2C2C=CCC12` (stereo not drawn): the “activity change” value is 1.26%.

On to `CCOC(=O)C1Nc2ccccc2C2C(O)C(O)CC12` (stereo not drawn), for which the “activity change” value is 3.73%.

Take `O=C1CCCC2=C1C(c1ccc(O)c(O)c1)Nc1ccc3ncccc3c12` (stereo not drawn): the “activity change” value is 1.66%.

On to `CCn1nc(-c2ccccc2)c2nc3ccccc3nc21`, for which the concentration at half-maximal activity (AC50) was 24.2 µM (active).

Take `NNc1nnc2c3cc(F)ccc3n(Cc3ccccc3)c2n1`: the “activity change” value was 3.5%.

With `CC(C)[C@H](NC(=O)c1ccccc1F)C(=O)NC1CCCCCCC1`, the “activity change” value is 4.11%.

As to `O=C(CCNc1ccc(Cc2ccncc2)cc1)c1cccc([N+](=O)[O-])c1`, the “activity change” value is -1.92%.

As to `COc1cc(C(=S)N2CCN(c3cccc(Cl)c3)CC2)ccc1O`, the “activity change” value is 2.99%.

Turning to `C=CC[C@@H](CC(=O)N(CCO)Cc1ccccc1)C(=O)NC[C@H](OC(=O)[C@@H](CC=C)CC(=O)OC(C)(C)C)c1ccccc1`, the “activity change” value was -0.711%.

Consider `CC(Sc1nc2ccccc2s1)C(=O)Nc1nnc(C(C)C)s1` (stereo not drawn), for which the “activity change” value was -3.03%.

Turning to `COc1ccc2[nH]c3c(C)c4cc[n+](C)cc4c(C)c3c2c1`, the AC50 was 2.53 µM (active).

For the molecule `Cc1sc2nnn(CC(=O)N3CCN(C(=O)c4ccco4)CC3)c(=O)c2c1C`, the “activity change” value was -0.188%.

Regarding `Fc1ccc(-c2cc(C(F)(F)F)nc(-n3cc(Cl)cn3)n2)cc1`, the “activity change” value is 5.26%.

As for `CS(=O)(=O)c1cccc(C(=O)Oc2ccccc2)c1`, the “activity change” value is 2.74%.

Regarding `CC(=O)O[C@@H]1[C@@H](OC(C)=O)[C@H](n2ccc3cc([N+](=O)[O-])ccc32)OC[C@@H]1OC(C)=O`, the “activity change” value is 5.05%.

With `COc1cc(SC)ccc1C(=O)Nc1nc(C)cs1`, the “activity change” value is -0.454%.

`NNC(=O)CC1=NNC(=O)C1`: the “activity change” value was 2.31%.

As for `O=[N+]([O-])c1cc(-n2cnnn2)ccc1N1CCC(Cc2ccccc2)CC1`, the “activity change” value is -4.6%.

As for `COc1ccc(-c2cnc3n2CCCCC3)cc1`, the “activity change” value was 5.56%.

With `Cc1ccc(N2CC(C(=O)Nc3nnc(SCC(=O)Nc4nc(C)cs4)s3)CC2=O)cc1` (stereo not drawn), the “activity change” value is 0.01%.

As for `Cc1ccc(-c2nnc(-c3ccc(NC(=O)c4ccco4)cc3)o2)cc1`, the “activity change” value is -0.353%.

Consider `CC(/C=C1\SC(=S)N(CCCC(=O)Nc2ccc(C(=O)O)cc2)C1=O)=C\c1ccccc1`, for which the “activity change” value is 6.23%.

On to `COc1ccc(OC)c(NC(=O)c2nnn(Cc3ccc(Br)cc3F)c2N)c1`, for which the “activity change” value is 7.55%.

Consider `Oc1ccc2nnc3c(Br)cnn3c2c1`, for which the AC50 is 8.34 µM (active).

Consider `O=C(c1ccccc1)c1ccc(O)cc1O`, for which the AC50 was 7.3 µM (active).

Regarding `CCN(CC)c1ccc2cc(S(=O)(=O)c3ccc(C)cc3)c(=O)oc2c1`, the “activity change” value was -122%.

For `OCCN(CCO)c1nc(N2CCCCC2)c2nc(N(CCO)CCO)nc(N3CCCCC3)c2n1`, the AC50 was 8.59 µM (active).

Regarding `O=C1c2cccc3c(O)ccc(c23)C(=O)N1c1ccc(Cl)cc1`, the AC50 is 2.95 µM (active).
